S1P3 antag: S1P3 (human) receptor antagonism; CHO S1P3 NFAT-BLA reporter, FRET fluorescence, antagonist mode; inhibition, % at 4.98 µM; 0.27% of 170,000 active; AID 485;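 active = inhibition above the plate cutoff, the mean inhibition of test wells on that plate plus 3 SD, cut at about 28% in these data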;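 note: cells challenged with S1P at its EC80 of 0.8 µM; blue over green emission ratio from cleaved BLA substrate after 4 h stimulation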
PGE2 EP2 inh: inhibitors of human EP2 prostaglandin E2 receptor. AID 1422. P43116. C6 glioma cells expressing human EP2, cAMP TR-FRET; cells stimulated with saturating PGE2. 0.52% of 260,000 active. inhibition, % at 25 µM;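 active = percent inhibition above 40 after rounding to a whole number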;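 note: rat C6 glioma host cells with rolipram phosphodiesterase inhibitor present; the protocol text gives 20 µM as final concentration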
Cl transport mod: modulators of human KCC2 chloride dependent transport. KCC2 cells, thallium flux FluoZin-2 fluorescence. 2.2% of 190,000 active. AID 1456. B-score of Tl+ flux slope (higher = more flux/activation; lower = inhibition) at 10 µM. Q9H2X9;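 active = thallium flux slope and its plate-corrected score both differing from the plate sample mean at a set confidence after two filtering rounds, in either direction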;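 note: slope of fluorescence scaled to starting intensity during 10 to 20 s after thallium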
EP2 mod: EP2 receptor (human) modulation; P43116; EP2-expressing cells, cAMP HTRF FRET, PGE2 co-stimulation; induction, % at 25 µM; 0.83% of 260,000 active; AID 940;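 active = compounds whose cAMP rise, as percent of the full-agonist control response, exceeds 60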;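 note: rat C6 glioma line stably carrying human EP2 under a CMV promoter; the protocol text gives 20 µM as final concentration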
Each line names hits and unclear results; the compound was inactive in the other large screens. Hits are enriched below; roughly 3.1% of the tested compounds scored in any of these assays.

Fc1ccc(-n2cc(-c3ccccc3)c3c(N4CCOCC4)ncnc32)cc1	EP2 mod 62
COc1ccc(OC)c(CCNC(=O)Cn2sc3nc(C)cc(C)c3c2=O)c1	PGE2 EP2 inh 112
COc1ccc(Nc2ncc3c(n2)CC(c2ccccc2)CC3=O)cc1 (configuration not stated)	S1P3 antag 53
Cc1nc2ccccc2c(=O)n1NC(=O)c1c(O)c2ccccc2n(C)c1=O	S1P3 antag 73 (no result: PGE2 EP2 inh, Cl transport mod, EP2 mod)
Cc1nc(NC(=O)c2ccccc2)sc1C	none (no result: S1P3 antag, Cl transport mod)
C#CCOc1cccc(CN2CCC(O)(c3ccc4c(c3)OCO4)CC2)c1	none (no result: S1P3 antag, Cl transport mod)
O=C(Nc1ccc(N2CCN(C(=O)c3ccc(Cl)cc3)CC2)cc1)c1ccc([N+](=O)[O-])o1	PGE2 EP2 inh 121
C[N@@+]1(Cc2ccc(Cl)c(Cl)c2)CCC[C@@H]1c1ccc[n+](Cc2ccc(Cl)c(Cl)c2)c1	PGE2 EP2 inh 50 (no result: S1P3 antag, Cl transport mod)
CC(=O)c1cc2c(cc1NS(=O)(=O)c1ccccc1)OCO2	none (no result: S1P3 antag)
O=C(O)c1ccn2c(C(=O)c3ccc(Cl)cc3)c(-c3ccccc3)cc2c1	EP2 mod 77
Cc1ccc(C(=O)NC(=S)N2CCN(C)CC2)cc1	none (no result: S1P3 antag, PGE2 EP2 inh)
COc1ccc([C@@H](Nc2ncccn2)c2cc3c(cc2O)OCO3)cc1	PGE2 EP2 inh 53 (no result: S1P3 antag, Cl transport mod)
CCN(CC(=O)Nc1ccccc1Br)C1CCCCC1	none
C=C(C)C1Cc2c(C)nn(-c3ccccc3)c2C1 (configuration not stated)	EP2 mod 61
CCOc1ccccc1NC(=O)N1CCC(n2cnc3cc(F)ccc32)CC1	none (no result: S1P3 antag, Cl transport mod)
COc1ccc2c(c1OC)CN(C)CCc1cc3c(cc1C(O)C2)OCO3 (configuration not stated)	none
COc1ccccc1CCNC(=O)Cn1nc(C)n2c(cc3ccsc32)c1=O	none (no result: S1P3 antag, PGE2 EP2 inh, Cl transport mod)
CSc1nc(-c2ccccc2)[nH]c(=S)c1C(C)=O	Cl transport mod 21 (no result: S1P3 antag)
CC(Sc1nnc(COc2ccc3ccccc3c2)n1C)C(=O)Nc1cccc2ccccc12 (configuration not stated)	none (no result: S1P3 antag, Cl transport mod)
O=C(Nc1cccc(Cl)c1)c1cc(N=Nc2ccc([N+](=O)[O-])cc2Cl)ccc1O	Cl transport mod 11
CCCOc1cccc(C(=O)Nc2nc3ccc(NC(C)=O)cc3s2)c1	none (no result: S1P3 antag, Cl transport mod)
Cc1cc2ccccc2c[n+]1CC(O)C[n+]1cc2ccccc2cc1C	PGE2 EP2 inh 55 (no result: S1P3 antag, Cl transport mod)
O=C(NC1CCCCC1)C(c1ccncc1)N(C(=O)Cc1cccs1)c1ccc(F)cc1 (configuration not stated)	none (no result: S1P3 antag, Cl transport mod)
Cc1cccc(NC(=O)c2c(-c3ccccc3)noc2C)n1	PGE2 EP2 inh 43.5
O=C(CSc1nc(-c2cccs2)cc(C(F)(F)F)n1)N1CCCCCC1	none (no result: S1P3 antag, Cl transport mod)
Nc1cccc(N2C(=O)c3cccc4c(-c5ncc(-c6ccccc6)o5)ccc(c34)C2=O)c1	none (no result: S1P3 antag, Cl transport mod)
Cc1c(Cl)cccc1NC(=O)CC1Sc2ccccc2NC1=O (configuration not stated)	none
CN(C(=O)C1CCCO1)c1nc2c(s1)CCc1occc1-2 (configuration not stated)	none (no result: S1P3 antag, PGE2 EP2 inh, Cl transport mod)
COC(=O)c1sc(-c2ccc(Cl)cc2)cc1NC(=O)c1ccccc1C(=O)O	PGE2 EP2 inh 53
Cc1ccc(-c2nc(NC(=O)c3nn(C)cc3[N+](=O)[O-])sc2C)cc1C	none (no result: S1P3 antag, PGE2 EP2 inh)
COc1ccc(-c2csc(NC(=O)c3nc(-c4ccccc4)oc3C)n2)cc1	none (no result: S1P3 antag)
Cc1ccc(NC(=S)N(CCO)Cc2cc3ccc(C)cc3[nH]c2=O)c(C)c1	none (no result: S1P3 antag, Cl transport mod)
COc1ccc(OC)c(NC(=O)C(=O)NNC(=O)COc2ccc(Br)cc2C)c1	Cl transport mod 91
CCCC(=O)Nc1cnc(NC(=O)c2ccco2)cc1C	none (no result: S1P3 antag, Cl transport mod)
CCCCn1c(-c2csc(C(C)C)c2)n[nH]c1=S	Cl transport mod 21
O=C(NC1CCCCC1)C(c1ccco1)N(C(=O)Cc1cccs1)c1ccc(F)cc1 (configuration not stated)	EP2 mod 66.2 (no result: S1P3 antag, Cl transport mod)
CCOCCOC(=O)C1=C(C)NC2=C(C(=O)CC(c3ccc(OC)c(OC)c3)C2)C1c1ccc(C)o1 (configuration not stated)	none (no result: S1P3 antag, Cl transport mod)
CN1CCCC[C@@H]1CCN1c2ccccc2Sc2ccc(S(C)=O)cc21 (some centres not stated)	PGE2 EP2 inh 44 (no result: S1P3 antag, Cl transport mod)
O=C(c1cccc(Cl)c1)N1N=C(C(F)(F)F)CC1(O)C1CCCCC1 (configuration not stated)	EP2 mod 85 (no result: S1P3 antag, Cl transport mod)
CCCC(=O)N1CCCC(c2nc3c(nnn3Cc3cc(C)ccc3C)c(=O)[nH]2)C1 (configuration not stated)	EP2 mod 64 (no result: S1P3 antag, Cl transport mod)
N#CC1=C(N)NC(SCC(=O)Nc2ccc(Br)cc2)=C(C#N)C12CCCCC2	Cl transport mod -4.91 (no result: S1P3 antag)
CCc1ccc(/C=C/C(=O)c2cc(Br)ccc(=O)c2O)cc1	Cl transport mod 8 (no result: S1P3 antag)
COc1ccccc1NC(=O)N(Cc1ccccc1)c1ccccn1	EP2 mod 61 (no result: S1P3 antag, Cl transport mod)
COc1ccc(C(C)C)cc1S(=O)(=O)N1CCCCC1	none (no result: S1P3 antag, Cl transport mod)
c1ccc2c(c1)oc1c(Nc3ccc4c(c3)OCO4)ncnc12	none (no result: Cl transport mod)
Cc1ccc(N2C(S)=C(C#N)C(=O)NC2c2cccs2)cc1 (configuration not stated)	none
Fc1cccc(/C=N/NC(=S)Nc2ccccc2Cl)c1	Cl transport mod 41
Cc1cc(C)c2c(=O)n(CC(=O)Nc3ccc(Br)c(C)c3)sc2n1	none

Source: PubChem BioAssay
